Columns and labels:
Assay in all cases: log2 ratio of Biotin-Ahx-Ub-VS probe labelling (fragment/DMSO); higher = less target engagement (more negative = stronger competition), active = hit call of the paper (q ≤ 0.05, log2 ratio ≤ -1)
Details in all cases: compound concentration: 200 uM; treatment time: 3 h
USP34 = USP34 (UniProt Q70CQ2)
Procedure, shortened: (§1)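 Fragment (200 µM) or vehicle was incubated for 3 h with triplicate HEK293T lysate samples of 495 µg, which were then treated with Biotin-Ahx-Ub-VS at 0.5 µM final for 1 h. Labelled DUBs were enriched on NeutrAvidin, digested with LysC and trypsin, and analysed by diaPASEF LC-MS/MS. Values are average log2 fragment/vehicle ratios from an unpaired t-test on global-median-normalised Spectronaut label-free quantities, using proteins with ≥2 unique peptides.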

USP36 = molecular target: T1, USP36 (UniProt Q9P275)
T1 sequence (whole entry): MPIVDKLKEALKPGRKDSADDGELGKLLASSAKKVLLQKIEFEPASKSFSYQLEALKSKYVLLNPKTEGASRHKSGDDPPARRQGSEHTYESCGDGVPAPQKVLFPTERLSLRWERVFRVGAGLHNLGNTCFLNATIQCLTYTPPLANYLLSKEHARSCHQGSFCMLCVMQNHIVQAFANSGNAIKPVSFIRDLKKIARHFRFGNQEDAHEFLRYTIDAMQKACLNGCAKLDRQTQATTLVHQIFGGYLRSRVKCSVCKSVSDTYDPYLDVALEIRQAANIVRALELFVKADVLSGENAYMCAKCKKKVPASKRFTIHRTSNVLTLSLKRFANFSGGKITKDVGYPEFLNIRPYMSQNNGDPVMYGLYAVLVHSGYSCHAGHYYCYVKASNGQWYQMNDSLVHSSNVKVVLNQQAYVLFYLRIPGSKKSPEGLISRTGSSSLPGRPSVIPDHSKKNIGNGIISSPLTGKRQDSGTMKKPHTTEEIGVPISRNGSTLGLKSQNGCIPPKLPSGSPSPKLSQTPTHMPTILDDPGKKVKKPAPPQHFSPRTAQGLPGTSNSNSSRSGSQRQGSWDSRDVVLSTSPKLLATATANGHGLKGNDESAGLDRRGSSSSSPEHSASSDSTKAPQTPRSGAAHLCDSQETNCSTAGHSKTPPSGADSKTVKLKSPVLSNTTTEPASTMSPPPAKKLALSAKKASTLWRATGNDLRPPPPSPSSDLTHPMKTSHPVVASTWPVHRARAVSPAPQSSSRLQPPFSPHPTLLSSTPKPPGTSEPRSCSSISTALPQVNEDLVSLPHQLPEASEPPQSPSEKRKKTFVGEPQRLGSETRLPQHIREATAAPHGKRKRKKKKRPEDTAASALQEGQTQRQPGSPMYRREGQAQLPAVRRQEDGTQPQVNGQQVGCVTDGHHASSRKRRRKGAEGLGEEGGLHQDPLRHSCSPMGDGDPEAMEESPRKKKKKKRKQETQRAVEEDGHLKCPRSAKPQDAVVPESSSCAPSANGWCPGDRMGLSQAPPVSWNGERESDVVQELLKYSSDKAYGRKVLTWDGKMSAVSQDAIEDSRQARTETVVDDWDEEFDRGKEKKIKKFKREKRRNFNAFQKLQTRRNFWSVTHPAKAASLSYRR
Procedure, shortened: as §1

USP38 = molecular target: T2, USP38 (UniProt Q8NB14)
T2 sequence (whole entry): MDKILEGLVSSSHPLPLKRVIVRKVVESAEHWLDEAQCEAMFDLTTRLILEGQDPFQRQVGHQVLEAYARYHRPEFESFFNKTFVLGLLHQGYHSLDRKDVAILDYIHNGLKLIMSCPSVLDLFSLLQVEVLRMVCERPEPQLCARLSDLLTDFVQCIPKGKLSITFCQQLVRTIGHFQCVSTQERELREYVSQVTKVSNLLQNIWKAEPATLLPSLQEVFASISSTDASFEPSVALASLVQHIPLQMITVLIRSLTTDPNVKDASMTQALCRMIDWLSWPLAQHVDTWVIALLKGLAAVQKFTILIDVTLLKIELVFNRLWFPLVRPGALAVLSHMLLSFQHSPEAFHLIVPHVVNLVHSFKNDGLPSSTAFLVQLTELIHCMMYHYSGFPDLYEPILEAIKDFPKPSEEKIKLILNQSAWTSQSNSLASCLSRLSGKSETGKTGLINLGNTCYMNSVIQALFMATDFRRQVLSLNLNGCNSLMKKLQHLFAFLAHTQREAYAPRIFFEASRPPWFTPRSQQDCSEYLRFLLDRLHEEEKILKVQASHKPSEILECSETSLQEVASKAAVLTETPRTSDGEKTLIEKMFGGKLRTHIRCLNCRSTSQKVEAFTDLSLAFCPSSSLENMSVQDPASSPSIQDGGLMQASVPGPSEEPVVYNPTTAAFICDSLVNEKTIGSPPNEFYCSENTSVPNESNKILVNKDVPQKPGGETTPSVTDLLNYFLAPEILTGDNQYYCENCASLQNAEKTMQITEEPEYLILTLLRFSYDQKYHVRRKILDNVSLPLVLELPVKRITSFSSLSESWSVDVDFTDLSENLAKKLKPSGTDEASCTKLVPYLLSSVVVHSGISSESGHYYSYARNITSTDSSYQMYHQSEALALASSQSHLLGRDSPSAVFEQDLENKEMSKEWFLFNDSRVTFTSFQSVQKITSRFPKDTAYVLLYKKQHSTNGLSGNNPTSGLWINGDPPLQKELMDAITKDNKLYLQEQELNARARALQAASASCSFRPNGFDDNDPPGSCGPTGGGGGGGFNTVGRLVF
Procedure, shortened: as §1

USP39 = molecular target: T3, USP39 (UniProt Q53GS9)
T3 sequence (whole entry): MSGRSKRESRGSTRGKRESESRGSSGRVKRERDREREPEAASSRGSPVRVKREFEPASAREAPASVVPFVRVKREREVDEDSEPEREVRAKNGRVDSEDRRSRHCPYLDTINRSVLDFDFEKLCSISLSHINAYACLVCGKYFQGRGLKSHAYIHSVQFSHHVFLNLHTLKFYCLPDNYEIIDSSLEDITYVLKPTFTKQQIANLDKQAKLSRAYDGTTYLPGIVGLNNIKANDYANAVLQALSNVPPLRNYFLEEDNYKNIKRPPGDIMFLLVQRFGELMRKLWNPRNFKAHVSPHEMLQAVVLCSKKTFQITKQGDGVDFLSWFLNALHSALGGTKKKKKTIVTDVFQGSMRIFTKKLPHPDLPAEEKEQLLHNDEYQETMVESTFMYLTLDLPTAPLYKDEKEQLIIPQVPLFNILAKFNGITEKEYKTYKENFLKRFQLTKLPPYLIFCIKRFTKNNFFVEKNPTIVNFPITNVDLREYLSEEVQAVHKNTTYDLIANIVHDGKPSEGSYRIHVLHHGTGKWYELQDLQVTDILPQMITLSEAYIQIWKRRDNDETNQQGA
Procedure, shortened: as §1

USP4 = molecular target: T4, USP4 (UniProt Q13107)
T4 sequence (whole entry): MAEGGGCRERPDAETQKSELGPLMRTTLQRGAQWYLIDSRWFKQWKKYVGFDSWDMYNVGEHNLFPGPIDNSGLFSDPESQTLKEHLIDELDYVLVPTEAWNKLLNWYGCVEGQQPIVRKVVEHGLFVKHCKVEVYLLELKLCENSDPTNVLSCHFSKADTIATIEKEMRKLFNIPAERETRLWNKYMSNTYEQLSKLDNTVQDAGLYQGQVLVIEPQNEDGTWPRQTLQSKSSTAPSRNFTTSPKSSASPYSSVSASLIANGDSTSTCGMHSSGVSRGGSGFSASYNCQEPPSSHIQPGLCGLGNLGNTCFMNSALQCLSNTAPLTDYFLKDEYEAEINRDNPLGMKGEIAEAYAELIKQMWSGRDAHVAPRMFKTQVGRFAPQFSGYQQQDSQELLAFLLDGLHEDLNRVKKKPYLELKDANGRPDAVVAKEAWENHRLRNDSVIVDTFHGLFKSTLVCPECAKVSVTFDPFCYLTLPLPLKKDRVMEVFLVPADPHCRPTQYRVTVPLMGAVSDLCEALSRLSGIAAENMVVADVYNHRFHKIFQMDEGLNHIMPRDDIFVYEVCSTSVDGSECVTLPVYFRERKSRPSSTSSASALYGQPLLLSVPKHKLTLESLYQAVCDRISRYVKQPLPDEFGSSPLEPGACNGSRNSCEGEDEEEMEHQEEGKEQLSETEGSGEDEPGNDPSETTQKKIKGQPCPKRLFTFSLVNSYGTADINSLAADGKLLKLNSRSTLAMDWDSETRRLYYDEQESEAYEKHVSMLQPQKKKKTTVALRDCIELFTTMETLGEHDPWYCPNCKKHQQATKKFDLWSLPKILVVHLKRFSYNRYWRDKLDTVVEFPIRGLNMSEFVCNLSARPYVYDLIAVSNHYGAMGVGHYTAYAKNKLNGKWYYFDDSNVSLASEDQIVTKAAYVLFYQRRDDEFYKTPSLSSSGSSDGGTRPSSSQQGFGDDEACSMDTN
Procedure, shortened: as §1

Measured: log2 ratio of Biotin-Ahx-Ub-VS probe labelling

Chain of USP34 (Q70CQ2 whole entry, the tested form may be a part): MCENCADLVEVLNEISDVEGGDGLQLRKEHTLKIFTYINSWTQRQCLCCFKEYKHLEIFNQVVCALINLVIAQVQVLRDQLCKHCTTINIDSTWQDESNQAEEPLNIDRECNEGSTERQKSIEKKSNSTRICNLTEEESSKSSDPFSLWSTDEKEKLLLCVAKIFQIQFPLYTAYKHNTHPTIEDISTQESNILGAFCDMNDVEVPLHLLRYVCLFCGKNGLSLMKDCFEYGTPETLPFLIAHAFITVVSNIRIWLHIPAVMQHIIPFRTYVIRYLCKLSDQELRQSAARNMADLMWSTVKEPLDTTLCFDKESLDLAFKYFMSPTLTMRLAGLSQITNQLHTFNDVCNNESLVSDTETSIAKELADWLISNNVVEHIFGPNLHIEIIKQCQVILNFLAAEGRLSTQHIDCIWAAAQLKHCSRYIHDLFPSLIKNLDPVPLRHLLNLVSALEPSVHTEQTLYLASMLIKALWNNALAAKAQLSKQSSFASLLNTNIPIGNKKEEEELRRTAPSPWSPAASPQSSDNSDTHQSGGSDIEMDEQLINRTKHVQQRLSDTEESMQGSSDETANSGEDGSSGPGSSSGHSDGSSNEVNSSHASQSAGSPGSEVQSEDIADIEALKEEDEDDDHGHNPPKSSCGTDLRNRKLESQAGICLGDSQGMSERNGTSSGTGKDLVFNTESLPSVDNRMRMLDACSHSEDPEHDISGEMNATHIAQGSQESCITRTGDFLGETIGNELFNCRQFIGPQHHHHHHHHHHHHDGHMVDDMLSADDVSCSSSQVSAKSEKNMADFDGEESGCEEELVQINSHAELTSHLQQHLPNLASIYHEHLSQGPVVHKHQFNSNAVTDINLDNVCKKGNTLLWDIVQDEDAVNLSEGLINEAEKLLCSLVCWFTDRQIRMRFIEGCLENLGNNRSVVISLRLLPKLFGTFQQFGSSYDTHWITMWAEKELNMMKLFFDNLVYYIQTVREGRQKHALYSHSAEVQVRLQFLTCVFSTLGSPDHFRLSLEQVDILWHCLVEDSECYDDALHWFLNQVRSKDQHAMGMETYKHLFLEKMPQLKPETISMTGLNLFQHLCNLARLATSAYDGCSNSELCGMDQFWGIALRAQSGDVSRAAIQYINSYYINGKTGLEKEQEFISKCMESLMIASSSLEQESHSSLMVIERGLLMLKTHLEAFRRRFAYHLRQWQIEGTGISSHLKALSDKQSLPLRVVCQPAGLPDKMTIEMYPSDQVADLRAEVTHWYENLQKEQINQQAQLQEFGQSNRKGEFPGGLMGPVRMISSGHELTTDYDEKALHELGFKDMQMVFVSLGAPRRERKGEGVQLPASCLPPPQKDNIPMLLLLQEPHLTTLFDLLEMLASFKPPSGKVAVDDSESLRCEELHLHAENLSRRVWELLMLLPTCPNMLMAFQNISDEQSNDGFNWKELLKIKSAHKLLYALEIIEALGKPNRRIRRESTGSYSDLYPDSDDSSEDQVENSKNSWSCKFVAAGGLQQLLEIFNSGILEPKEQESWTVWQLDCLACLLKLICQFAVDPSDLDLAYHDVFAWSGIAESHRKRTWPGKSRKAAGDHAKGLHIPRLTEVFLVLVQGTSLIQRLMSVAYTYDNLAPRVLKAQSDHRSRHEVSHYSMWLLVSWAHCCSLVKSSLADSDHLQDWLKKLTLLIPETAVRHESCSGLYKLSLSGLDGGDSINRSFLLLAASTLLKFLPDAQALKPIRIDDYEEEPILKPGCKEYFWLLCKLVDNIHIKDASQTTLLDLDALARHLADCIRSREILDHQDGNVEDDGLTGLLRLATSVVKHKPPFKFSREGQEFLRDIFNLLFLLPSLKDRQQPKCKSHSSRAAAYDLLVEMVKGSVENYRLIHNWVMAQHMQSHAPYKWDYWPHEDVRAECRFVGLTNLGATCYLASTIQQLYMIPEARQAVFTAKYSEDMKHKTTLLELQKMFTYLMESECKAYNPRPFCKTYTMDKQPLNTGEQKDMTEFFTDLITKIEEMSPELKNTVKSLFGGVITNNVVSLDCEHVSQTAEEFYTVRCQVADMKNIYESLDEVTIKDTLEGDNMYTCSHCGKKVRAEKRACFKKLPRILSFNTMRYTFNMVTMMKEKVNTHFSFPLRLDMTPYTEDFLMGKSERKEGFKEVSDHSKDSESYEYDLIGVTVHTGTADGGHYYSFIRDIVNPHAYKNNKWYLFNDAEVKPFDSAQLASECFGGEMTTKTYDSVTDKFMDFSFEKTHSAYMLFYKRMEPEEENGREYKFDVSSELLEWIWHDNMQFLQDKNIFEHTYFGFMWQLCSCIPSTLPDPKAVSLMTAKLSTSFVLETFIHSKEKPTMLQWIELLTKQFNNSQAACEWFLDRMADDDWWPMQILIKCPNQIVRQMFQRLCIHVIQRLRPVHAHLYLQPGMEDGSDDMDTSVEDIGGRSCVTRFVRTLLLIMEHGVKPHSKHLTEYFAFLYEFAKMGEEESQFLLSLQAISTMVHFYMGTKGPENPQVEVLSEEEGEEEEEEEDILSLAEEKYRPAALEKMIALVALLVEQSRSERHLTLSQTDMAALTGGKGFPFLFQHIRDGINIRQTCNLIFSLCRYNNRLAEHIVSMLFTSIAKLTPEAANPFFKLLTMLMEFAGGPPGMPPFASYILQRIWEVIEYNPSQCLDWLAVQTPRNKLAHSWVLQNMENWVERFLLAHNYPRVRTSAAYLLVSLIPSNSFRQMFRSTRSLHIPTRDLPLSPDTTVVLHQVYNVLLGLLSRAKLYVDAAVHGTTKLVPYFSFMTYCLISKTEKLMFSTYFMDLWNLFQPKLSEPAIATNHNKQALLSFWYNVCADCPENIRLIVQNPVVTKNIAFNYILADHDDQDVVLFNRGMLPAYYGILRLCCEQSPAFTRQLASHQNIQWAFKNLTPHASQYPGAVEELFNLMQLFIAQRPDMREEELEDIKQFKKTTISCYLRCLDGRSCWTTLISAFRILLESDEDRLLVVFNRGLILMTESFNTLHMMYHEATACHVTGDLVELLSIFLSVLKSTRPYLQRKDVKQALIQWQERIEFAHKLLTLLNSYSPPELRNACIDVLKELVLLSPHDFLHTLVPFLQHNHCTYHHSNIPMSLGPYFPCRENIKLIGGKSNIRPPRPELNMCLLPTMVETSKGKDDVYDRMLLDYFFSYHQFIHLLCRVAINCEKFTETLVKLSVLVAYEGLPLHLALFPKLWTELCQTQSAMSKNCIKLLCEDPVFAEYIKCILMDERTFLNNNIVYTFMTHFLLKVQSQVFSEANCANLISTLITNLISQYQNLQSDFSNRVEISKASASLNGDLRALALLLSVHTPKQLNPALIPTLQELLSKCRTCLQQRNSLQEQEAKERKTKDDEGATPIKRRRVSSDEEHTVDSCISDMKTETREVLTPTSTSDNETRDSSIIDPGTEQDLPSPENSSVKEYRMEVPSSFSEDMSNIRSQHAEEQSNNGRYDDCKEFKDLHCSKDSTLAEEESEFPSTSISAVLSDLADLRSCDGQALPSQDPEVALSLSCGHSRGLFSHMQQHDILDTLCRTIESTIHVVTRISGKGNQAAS

O=C(CCl)N1CCC(O)(Cc2ccc(F)cc2)C1 (stereo not given)
inactive: USP34 -0.0775 | USP36 0.229 | USP38 0.29 | USP39 0.427 | USP4 -0.138

Reference: the supplement of paper PMC11732987, “Enantioselective OTUD7B fragment discovery through chemoproteomics screening and high-throughput optimisation” (Communications Chemistry, 2025)
